# Assay results reported in PubChem BioAssay AID1159580 (chemical genetic matrix, 2015).
# Screen size: about 5,500 compounds; about 2,000 (36%) were called active. About 18% were inconclusive and are not listed. This is one part of the list. Unmarked numbers belong to inactive results. Cut-off read from the data, not from the text of the source: active = normalized growth mostly below about 0.91 (no sharp cut-off); inconclusive = no clear call, values can overlap the other calls; inactive = mostly above about 0.92.
# Experiment: chemical genetic growth profiling, strain panel (AID 1159580);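 note: tested at 20 µM; growth read once vehicle control cultures reached saturation at 30 °C; 1 = growth at the plate median or of vehicle wells; lower values mean less growth of the strain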
# Details: growth OD
# [1] = S. cerevisiae deletion strains, locus YDL101C, strain DUN1, hits give low values
# [2] = S. cerevisiae deletion strains, locus YHR030C, strain SLT2, hits give low values
smiles,measurement,setting,value
NC(=S)N/N=C\c1cccs1,normalized growth,"S. cerevisiae deletion strains, locus YAL013W, strain DEP1, hits give low values",0.984
same,normalized growth,"S. cerevisiae deletion strains, locus YBR229C, strain ROT2, hits give low values",0.96
same,normalized growth,[1],0.979
same,normalized growth,"S. cerevisiae deletion strains, locus YDR150W, strain NUM1, hits give low values",0.962
same,normalized growth,"S. cerevisiae deletion strains, locus YEL061C, strain CIN8, hits give low values",0.945
same,normalized growth,"S. cerevisiae deletion strains, locus YGR078C, strain PAC10, hits give low values",0.98
same,normalized growth,"S. cerevisiae deletion strains, locus YGR229C, strain SMI1, hits give low values",1.01
same,normalized growth,[2],0.992
same,normalized growth,"S. cerevisiae deletion strains, locus YHR087W, strain rtc3, hits give low values",1.02
same,normalized growth,"S. cerevisiae deletion strains, locus YJR043C, strain POL32, hits give low values",0.973
same,normalized growth,"S. cerevisiae deletion strains, locus YJR075W, strain HOC1, hits give low values",0.829 (active)
same,normalized growth,"S. cerevisiae deletion strains, locus YKL190W, strain CNB1, hits give low values",1
same,normalized growth,"S. cerevisiae deletion strains, locus YLR039C, strain RIC1, hits give low values",1.11
same,normalized growth,"S. cerevisiae deletion strains, locus YLR058C, strain SHM2 (second series), hits give low values",1
same,normalized growth,"S. cerevisiae deletion strains, locus YLR085C, strain ARP6, hits give low values",0.562 (active)
same,normalized growth,"S. cerevisiae deletion strains, locus YLR262C, strain YPT6, hits give low values",1.08
same,normalized growth,"S. cerevisiae deletion strains, locus YML094W, strain GIM5, hits give low values",0.92
same,normalized growth,"S. cerevisiae deletion strains, locus YMR219W, strain ESC1, hits give low values",0.873 (active)
same,normalized growth,"S. cerevisiae deletion strains, locus YMR263W, strain SAP30, hits give low values",0.997
same,normalized growth,"S. cerevisiae deletion strains, locus YNL128W, strain TEP1, hits give low values",1
same,normalized growth,"S. cerevisiae deletion strains, locus YNL153C, strain GIM3, hits give low values",0.898 (active)
same,normalized growth,"S. cerevisiae deletion strains, locus YNL298W, strain CLA4 (second series), hits give low values",0.955
same,normalized growth,"S. cerevisiae deletion strains, locus YNL322C, strain KRE1, hits give low values",1.02
same,normalized growth,"S. cerevisiae deletion strains, locus YNR030W, strain Alg12, hits give low values",0.737 (active)
same,normalized growth,"S. cerevisiae deletion strains, locus YPL055C, strain LGE1, hits give low values",0.915
same,normalized growth,"S. cerevisiae deletion strains, locus YPL241C, strain CIN2, hits give low values",1.06
same,normalized growth,"S. cerevisiae deletion strains, locus YPR135W, strain CTF4, hits give low values",1.02
same,normalized growth,"S. cerevisiae strains, strain wild type, hits give low values",1
O=[N+]([O-])c1ccccc1CS(=O)(=O)c1nc2ccccc2s1,normalized growth,"S. cerevisiae deletion strains, locus YAR019C, strain CDC15, hits give low values",0.862 (active)
same,normalized growth,"S. cerevisiae deletion strains, locus YBL105C, strain PKC1, hits give low values",0.895 (active)
same,normalized growth,"S. cerevisiae deletion strains, locus YBR135W, strain CKS1, hits give low values",0.89 (active)
same,normalized growth,"S. cerevisiae deletion strains, locus YBR136W, strain MEC1, hits give low values",0.883 (active)
same,normalized growth,"S. cerevisiae deletion strains, locus YBR160W, strain CDC28, hits give low values",0.886 (active)
same,normalized growth,"S. cerevisiae deletion strains, locus YDL017W, strain CDC7, hits give low values",0.894 (active)
same,normalized growth,"S. cerevisiae deletion strains, locus YDL028C, strain MPS1, hits give low values",0.892 (active)
same,normalized growth,[1],0.889 (active)
same,normalized growth,"S. cerevisiae deletion strains, locus YDL108W, strain KIN28, hits give low values",0.889 (active)
same,normalized growth,"S. cerevisiae deletion strains, locus YDL132W, strain cdc53, hits give low values",0.828 (active)
same,normalized growth,"S. cerevisiae deletion strains, locus YDL214C, strain PRR2, hits give low values",0.884
same,normalized growth,"S. cerevisiae deletion strains, locus YDR052C, strain DBF4, hits give low values",0.87 (active)
same,normalized growth,"S. cerevisiae deletion strains, locus YDR054C, strain cdc34, hits give low values",0.855 (active)
same,normalized growth,"S. cerevisiae deletion strains, locus YDR226W, strain ADK1, hits give low values",0.878 (active)
same,normalized growth,"S. cerevisiae deletion strains, locus YDR477W, strain SNF1, hits give low values",0.728
same,normalized growth,"S. cerevisiae deletion strains, locus YER123W, strain YCK3, hits give low values",0.821
same,normalized growth,"S. cerevisiae deletion strains, locus YER133W, strain GLC7, hits give low values",0.773
same,normalized growth,"S. cerevisiae deletion strains, locus YFL009W, strain cdc4, hits give low values",0.855 (active)
same,normalized growth,"S. cerevisiae deletion strains, locus YFL029C, strain CAK1, hits give low values",0.849 (active)
same,normalized growth,"S. cerevisiae deletion strains, locus YFR003C, strain YPI1, hits give low values",0.904
same,normalized growth,"S. cerevisiae deletion strains, locus YFR019W, strain FAB1, hits give low values",0.933
same,normalized growth,"S. cerevisiae deletion strains, locus YFR028C, strain CDC14, hits give low values",0.863 (active)
same,normalized growth,"S. cerevisiae deletion strains, locus YGR040W, strain KSS1, hits give low values",0.791
same,normalized growth,"S. cerevisiae deletion strains, locus YGR052W, strain FMP48, hits give low values",0.835
same,normalized growth,"S. cerevisiae deletion strains, locus YGR092W, strain DBF2, hits give low values",0.537
same,normalized growth,[2],0.671 (active)
same,normalized growth,"S. cerevisiae deletion strains, locus YHR079C, strain IRE1, hits give low values",0.946
same,normalized growth,"S. cerevisiae deletion strains, locus YHR082C, strain KSP1, hits give low values",0.949
same,normalized growth,"S. cerevisiae deletion strains, locus YHR205W, strain SCH9, hits give low values",0.933
same,normalized growth,"S. cerevisiae deletion strains, locus YIL147C, strain SLN1, hits give low values",0.894
same,normalized growth,"S. cerevisiae deletion strains, locus YJL095W, strain BCK1, hits give low values",0.616
same,normalized growth,"S. cerevisiae deletion strains, locus YJL128C, strain PBS2, hits give low values",0.953
same,normalized growth,"S. cerevisiae deletion strains, locus YJL157C, strain FAR1, hits give low values",0.867
same,normalized growth,"S. cerevisiae deletion strains, locus YJR016C, strain ILV3, hits give low values",0.871 (active)
same,normalized growth,"S. cerevisiae deletion strains, locus YJR066W, strain TOR1 (second series), hits give low values",0.832
same,normalized growth,"S. cerevisiae deletion strains, locus YJR066W, strain TOR1, hits give low values",0.753
same,normalized growth,"S. cerevisiae deletion strains, locus YKL048C, strain ELM1, hits give low values",0.755 (active)
same,normalized growth,"S. cerevisiae deletion strains, locus YKL067W, strain YNK1, hits give low values",0.921
same,normalized growth,"S. cerevisiae deletion strains, locus YKL101W, strain HSL1, hits give low values",0.902
same,normalized growth,"S. cerevisiae deletion strains, locus YKL193C, strain SDS22, hits give low values",0.864 (active)
same,normalized growth,"S. cerevisiae deletion strains, locus YKL203C, strain TOR2, hits give low values",0.711 (active)
same,normalized growth,"S. cerevisiae deletion strains, locus YLR113W, strain HOG1, hits give low values",0.887
same,normalized growth,"S. cerevisiae deletion strains, locus YLR133W, strain CKI1, hits give low values",0.916
same,normalized growth,"S. cerevisiae deletion strains, locus YLR403W, strain SFP1, hits give low values",0.503 (active)
same,normalized growth,"S. cerevisiae deletion strains, locus YML070W, strain DAK1, hits give low values",0.881
same,normalized growth,"S. cerevisiae deletion strains, locus YMR001C, strain CDC5, hits give low values",0.891
same,normalized growth,"S. cerevisiae deletion strains, locus YMR205C, strain PFK2 (second series), hits give low values",0.91
same,normalized growth,"S. cerevisiae deletion strains, locus YMR277W, strain FCP1, hits give low values",0.852 (active)
same,normalized growth,"S. cerevisiae deletion strains, locus YNL006W, strain LST8, hits give low values",0.894 (active)
same,normalized growth,"S. cerevisiae deletion strains, locus YNL020C, strain ARK1, hits give low values",0.918
same,normalized growth,"S. cerevisiae deletion strains, locus YNL161W, strain CBK1, hits give low values",0.885 (active)
same,normalized growth,"S. cerevisiae deletion strains, locus YNL183C, strain NPR1, hits give low values",0.871
same,normalized growth,"S. cerevisiae deletion strains, locus YNL207W, strain RIO2, hits give low values",0.852 (active)
same,normalized growth,"S. cerevisiae deletion strains, locus YNL222W, strain SSU72, hits give low values",0.886 (active)
same,normalized growth,"S. cerevisiae deletion strains, locus YNL307C, strain MCK1 (second series), hits give low values",0.655
same,normalized growth,"S. cerevisiae deletion strains, locus YOL078W, strain AVO1, hits give low values",0.834 (active)
same,normalized growth,"S. cerevisiae deletion strains, locus YOL136C, strain PFK27, hits give low values",0.843
same,normalized growth,"S. cerevisiae deletion strains, locus YOR061W, strain CKA2, hits give low values",0.908
same,normalized growth,"S. cerevisiae deletion strains, locus YOR119C, strain RIO1, hits give low values",0.734
same,normalized growth,"S. cerevisiae deletion strains, locus YOR231W, strain MKK1, hits give low values",0.91
same,normalized growth,"S. cerevisiae deletion strains, locus YOR329C, strain SCD5, hits give low values",0.896 (active)
same,normalized growth,"S. cerevisiae deletion strains, locus YPL031C, strain PHO85, hits give low values",0.704
same,normalized growth,"S. cerevisiae deletion strains, locus YPL153C, strain RAD53, hits give low values",0.764
same,normalized growth,"S. cerevisiae deletion strains, locus YPL204W, strain HRR25, hits give low values",0.678
same,normalized growth,"S. cerevisiae deletion strains, locus YPL209C, strain IPL1, hits give low values",0.882 (active)
same,normalized growth,"S. cerevisiae deletion strains, locus YPL256C, strain CLN2, hits give low values",1.08
same,normalized growth,"S. cerevisiae deletion strains, locus YPR025C, strain CCL1, hits give low values",0.892 (active)
same,normalized growth,"S. cerevisiae deletion strains, locus YPR106W, strain ISR1, hits give low values",0.966
same,normalized growth,"S. cerevisiae deletion strains, locus YPR111W, strain DBF20, hits give low values",0.952
same,normalized growth,"S. cerevisiae deletion strains, strain NNK1, hits give low values",0.93
same,normalized growth,"S. cerevisiae deletion strains, strain TSCII, hits give low values",0.848 (active)
